Bioassay records from PubChem.
Cl transport mod: modulates chloride dependent transport by human KCC2; Q9H2X9; KCC2 cells, thallium flux FluoZin-2 fluorescence; B-score of Tl+ flux slope (higher = more flux/activation; lower = inhibition) at 10 µM; 190,000 compounds, 2.2% hits; AID 1456;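 active = thallium flux slope and its plate-corrected score both differing from the plate sample mean at a set confidence after two filtering rounds, in either direction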;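 also: slope of fluorescence scaled to starting intensity during 10 to 20 s after thallium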
H9c2 protect: modulators protecting cardiomyocytes from myocardial damage | 360,000 compounds, 0.63% hits | H9c2 cardiomyocytes, H2O2 injury protection, ATPLite, 2 h | protection from H2O2 cell death, % at 20 µM;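 active = compounds giving at least 50% protection of heart cells from peroxide-induced death in the single-dose screen, raw or plate-pattern-corrected value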;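 also: 0% = DMSO wells with peroxide and 100% = DMSO wells without peroxide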
Efflux pump mplx: blocks antifungal efflux pumps in multiplex yeast assay; S. cerevisiae Candida pump triplex, Nile Red efflux; AID 485275; inhibition, % at 10 µM; 330,000 compounds, 0.44% hits;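 active = plate passing quality check with inhibition over a set limit, or well fluorescence over plate mean plus 4 SD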;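 also: Nile Red retained in pooled yeast measured as flow cytometry median fluorescence; 0% = buffer negative control and 100% = Enniatin B positive control; higher means more Nile Red kept so more efflux inhibition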
PHOSPHO1 block: PHOSPHO1 (human) inhibition; recombinant PHOSPHO1, absorbance phosphatase assay; inhibition, % at 13.3 µM; 290,000 compounds, 1.1% hits; AID 1565; in the data active = inhibition above about 60%
Target sequence (Q8TCT1 whole entry, looked up): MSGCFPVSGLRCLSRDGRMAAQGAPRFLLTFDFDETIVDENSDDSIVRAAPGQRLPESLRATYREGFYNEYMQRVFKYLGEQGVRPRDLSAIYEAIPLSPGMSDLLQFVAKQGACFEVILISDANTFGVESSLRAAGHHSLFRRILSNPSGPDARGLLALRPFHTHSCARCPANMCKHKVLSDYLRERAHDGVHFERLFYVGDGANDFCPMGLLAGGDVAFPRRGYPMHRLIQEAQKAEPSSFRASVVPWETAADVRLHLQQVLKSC
Calb FLC: C. albicans growth modulation with fluconazole | C. albicans CaCi-2 (fluconazole-resistant clinical isolate) + fluconazole, Alamar Blue growth, 48 h | growth inhibition, % (no concentration beside the values) | 300,000 compounds, 0.57% hits;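 active = growth inhibition above about 58% in most replicates, limit read from the data, passing the limit was not always enough; inconclusive = exactly half the replicates above a set limit; inactive = most replicates below a set limit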;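 also: all wells also contain fluconazole at 8 µg/ml as a sub-toxic cotreatment; 0% = median of DMSO wells and 100% = median of geldanamycin control wells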
KCC2 secondary: KCC2 (human) modulation, secondary assay | shares compounds with Cl transport mod | HEK293-KCC2, thallium flux, FluoZin2 fluorescence; active compounds read high | normalised thallium flux (F/F0 slope) at 10 µM | 3,700 compounds, 15% hits;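 active = thallium flux slope above the same plate's solvent-only control mean plus 3 SD; inconclusive = the two replicate wells disagree; inactive = no significant difference from solvent-only control wells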
KCC2 bumet counter: bumetanide-insensitive thallium flux in KCC2 cells with ouabain, counter-screen; shares compounds with Cl transport mod; HEK293-KCC2 + bumetanide/ouabain, thallium flux FluoZin2; active compounds read high; normalized thallium flux at 10 µM; 3,700 compounds, 49% hits;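 active = thallium entry rate above the same plate's blocked-transporter control wells by more than 3 SD; inconclusive = the two repeat wells disagree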;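 also: raw slope of fluorescence over initial fluorescence between 10 and 20 s after thallium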
KCC2 secondary2: KCC2 (human) modulation, second secondary assay; shares compounds with Cl transport mod; HEK293-KCC2, thallium flux FluoZin2 fluorescence; actives lie on both sides; F/F0 rise rate, 10–20 s post-thallium; normalized thallium flux at 10 µM; 3,700 compounds, 23% hits;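 active = thallium flux slope more than 3 SD above or below the plate's solvent-only control mean, mostly below; inconclusive = the two repeat wells disagreed; inactive = no significant shift from solvent-only controls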;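 also: raw slope with 0.1% DMSO as baseline and bumetanide as block control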
HEK counter1: parental HEK flux effect, counter-screen. thallium flux rate (normalised fluorescence) at 10 µM. shares compounds with Cl transport mod. HEK293 parental cells, thallium flux FluoZin2, ouabain; baseline-ratio fluorescence slope, 10–20 s after thallium. 3,700 compounds, 46% hits;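 active = thallium flux rate significantly above the same plate's solvent-only control wells, beyond their mean plus 3 SD; inconclusive = the two replicate wells gave conflicting results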
KCC2 ouabain: modulates human KCC2 on retest with ouabain; shares compounds with Cl transport mod; HEK293-KCC2, thallium flux FluoZin2 fluorescence; bidirectional: low = inhibitor, high = activator; raw Tl+ flux slope (below DMSO = inhibition, above = activation) at 10 µM; 3,700 compounds, 48% hits; AID 1717;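 active = thallium flux slope beyond 3 SD from same-plate DMSO control mean in most replicates, usually higher, sometimes lower; inconclusive = repeat tests gave conflicting results; inactive = no significant difference from controls in most replicates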;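 also: slope of initial-normalized fluorescence between seconds 10 and 20 after thallium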
HEK counter2: counter-screen for KCC2 modulators: effect in parental HEK293 cells | 3,700 compounds, 33% hits | shares compounds with Cl transport mod | thallium flux slope at 10 µM | AID 1718 | thallium flux FluoZin-2 fluorescence slope;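 active = thallium flux slope above the same plate's solvent-control mean plus 3 SD in both duplicate wells; inconclusive = duplicate wells that disagreed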;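 also: run without ouabain in cells lacking the KCC2 cotransporter; slope of fluorescence scaled to its starting value between 10 and 20 s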
* = called active by the depositor; u = inconclusive; x = no result given. In the library only some 3.3% were active in any assay of this set; here they are far more common.

SMILES	Cl transport mod	H9c2 protect	Efflux pump mplx	PHOSPHO1 block	Calb FLC	KCC2 secondary	KCC2 bumet counter	KCC2 secondary2	HEK counter1	KCC2 ouabain	HEK counter2
Fc1cccc2sc(Nc3nc4c(F)cccc4s3)nc12	18*	-14	0	-16	-2	u	0.036*	0.031	0.052*	0.034*	u
Cc1cc(NC(=O)c2cccc(S(=O)(=O)N3CC(c4ccccc4)CC3=O)c2)no1 (centres undefined)	-5.4*	-7	0	-10	17	u	0.0039	0.022*	0.006*	0.013*	u
Fc1cccc(/C=N/Nc2cc(N3CCOCC3)ncn2)c1	x	-7	0	-13	-9	x	x	x	x	x	x
Cc1ccc(-c2nn(-c3ccccc3)cc2/C=N/n2c(-c3cccs3)n[nH]c2=S)cc1	4.6*	-7	0	-25	-2	0.011	0.0094*	0.03	0.018*	0.021	0.012
O=C(CCN1C(=O)c2ccccc2C1=O)Nc1ccc(S(=O)(=O)N2CCOCC2)cc1	-0.38	4	0	1	-21	x	x	x	x	x	x
COc1cccc(-c2nc(NCCN3CCOCC3)c3ccccc3n2)c1O	-0.041	50	0	23	u	0.01	0.0072	0.033	0.0078	0.021	u
Cc1cc(=S)nc(-c2ccccn2)[nH]1	81*	15	0	-108	1	0.037*	0.048*	0.038	0.041*	0.043*	0.016*
CCOC(=O)c1sc2ncnc(NCC(c3cccs3)N(C)C)c2c1C (centres undefined)	x	-1	0	3	-4	0.041*	0.17*	0.046*	0.093*	0.086*	0.035*
CN(C)c1ccc(/C=C/c2ccc3ccccc3n2)cc1	0.11	-20	0	32	-2	x	x	x	x	x	x
Cc1cc(OCC(=O)OC(C)C(=O)NC2CC2)c(C(C)C)cc1Cl (centres undefined)	x	-4	x	x	x	x	x	x	x	x	x
CC(=O)N1CCc2cc(S(=O)(=O)NCc3ccc(C)cc3)ccc21	x	-11	0	33	2	x	x	x	x	x	x
CC(=O)NCCOC(=O)c1nn(Cc2ccccc2)c(=O)c2ccccc12	x	1	0	11	-1	x	x	x	x	x	x
Cc1[nH]c(=S)c(C#N)c2c1CCCC2	3.8*	0	0	-1	-3	0.0088	0.0086*	0.035	0.011*	0.021	0.011
O=c1cc(-c2ccccc2Cl)oc2c([N+](=O)[O-])c(O)cc(O)c12	-6.9*	-15	0	-1	35	0.0062	u	0.018*	0.0057*	0.011*	u
CC1CCC/C(=N\NC(=S)Nc2ccccc2)C1 (centres undefined)	15*	4	0	-21	-12	0.014*	0.049*	0.033	0.018*	0.035*	0.012*
CN(CC(=O)Nc1ccccc1C(F)(F)F)C(=O)C1CCN(S(=O)(=O)c2ccc3c(c2)OCCO3)CC1	x	-1	0	x	-7	x	x	x	x	x	x
C=CCn1nc([N+](=O)[O-])nc1Sc1cccc2cccnc12	12*	5	0	0	-28	0.015*	0.06*	0.03	0.018*	0.036*	0.011*
Cc1nn2c3c(cnc2c1-c1ccccc1)C(=O)CC(C)C3 (centres undefined)	0.9	x	x	x	x	x	x	x	x	x	x
CCN(CC)C(=O)C1CC(=O)N(c2ccc(OC)cc2)C1c1ccc(OC)cc1 (centres undefined)	-4.1*	14	0	4	28	0.0062	0.0057*	0.028	0.0082	0.019	0.011
CCOC(=O)c1sc(Nc2nc(OC)cc(OC)n2)nc1C	0.074	x	0	32	25	x	x	x	x	x	x
O=[N+]([O-])c1ccc(O)c(Nc2ncnc3ccccc23)c1	1.1	-15	0	52	45	x	x	x	x	x	x
CC(=O)c1ccc(OCCCC(=O)Nc2ccc(Cl)c(S(=O)(=O)N3CCOCC3)c2)cc1	x	-6	x	x	x	x	x	x	x	x	x
Cc1ccc(Nc2nc(=O)c3cccnc3s2)c(Br)c1	29*	-3	0	12	-2	0.0075	0.038*	u	0.02*	0.038*	0.021*
Nn1c(Cc2cccc3ccccc23)nnc1SCC(=O)NC1CCS(=O)(=O)C1 (centres undefined)	5.7*	-4	0	90*	-37	0.0092	0.0056	0.036	0.0083	0.019	0.012
CC1(C)[C@@H](O)CC[C@]2(C)C3C(O)C=C4[C@H]5C[C@@](C)(C(=O)O)CC[C@]5(C)CC[C@]4(C)[C@]3(C)CC[C@@H]12 (some centres undefined)	-0.6	x	0	13	22	x	x	x	x	x	x
SMILES	Cl transport mod	H9c2 protect	Efflux pump mplx	PHOSPHO1 block	Calb FLC	KCC2 secondary	KCC2 bumet counter	KCC2 secondary2	HEK counter1	KCC2 ouabain	HEK counter2
COCC(=O)N1CCCc2ccccc21	0.15	-4	0	-21	8	x	x	x	x	x	x
CCC(C)NC(=O)c1oc2ccc(S(=O)(=O)N3CCC4(CC3)OCCO4)cc2c1C (centres undefined)	x	-1	0	31	-4	x	x	x	x	x	x
COc1cc(CCN(C(C)=O)C2C(=O)Nc3ccccc3N=C2c2ccc3c(c2)OCO3)cc(OC)c1 (centres undefined)	x	7	x	x	x	x	x	x	x	x	x
CCOC(=O)C1CCN(C(=O)CN2C(=O)c3cccnc3Oc3ccccc32)CC1	x	2	0	12	-3	x	x	x	x	x	x
CCn1c(=O)c2ccccc2n2c(SCC(=O)N3CCc4ccccc4C3)nnc12	x	30	0	21	-3	x	x	x	x	x	x
O=C(NC1CCCCCC1)C1CCN(c2nc3ccccc3o2)CC1	x	-14	0	3	-25	0.0094	0.0057	u	0.0042	0.018*	0.011
Cc1nc2ccc3nc(NC(=O)C4COc5ccccc5O4)sc3c2s1 (centres undefined)	5.7*	26	0	22	6	0.0066	0.013*	0.031	0.011*	u	0.014*
CN(C)c1cccc(C(=O)OCCCC(=O)c2ccc(F)cc2)c1	x	-12	0	x	x	x	x	x	x	x	x
CC(=O)N1CCN(c2ncnc3sc(-c4ccccc4)cc23)CC1	-1.1	22	0	-19	25	x	x	x	x	x	x
CC(C)CCNC(=O)COC(=O)/C=C/c1ccc2ccccc2n1	-3.9*	-3	0	16	44	0.017	0.0053	0.024*	0.0076	0.014*	0.0098
COC1=C/C(=C/c2c(N)n3nc(-c4ccc(C)cc4)sc3nc2=O)C=CC1=O	9.8*	-3	x	15	x	0.0065	0.063*	u	0.083*	u	0.024*
